Data on 46 molecules can be found in PubChem BioAssay AID1745848 (National Center for Advancing Translational Sciences (NCATS), 2022).

SMILES strings stand for the structures. Hit rate of the full screen: of about 2,100 compounds, about 940 (45%) were called active. Inconclusive results (about 48%) are left out. The set was probably picked from earlier hits. Some of the results follow. Values without a mark were called inactive. Calls come from the whole dose curve; as a rule, active = well fitted inhibition curve with a large enough effect; inconclusive = small, poorly fitted or top-dose-only effect; inactive = no such curve, though single readings can be large or run the other way.
Potency is the fitted concentration of half-maximal effect.

This test in a line: Confirmatory qHTS for Inhibitors of ATXN expression.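 For activity change, negative = inhibition: 0% = DMSO vehicle wells and -100% = medium-only wells without cells.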 Note: nearly all actives have a fitted effect of over 65% in size. To be noted: ATXN2-luciferase reporter cells, luminescence, 24 h; series mostly up to 11.5 µM; activity change, negative = inhibition: at the top concentration. The text has this: PI: Daniel Scoles Ph.D. University of Utah School of Medicine, Salt Lake City, Utah MLPCN Grant: NS073009 Spinocerebellar ataxia type 2 (SCA2) is a multisystem neurodegenerative disease caused by a dominantly acting mutation leading to expansion of a polyQ domain in the ataxin-2 protein (ATXN2). SCA2 patients develop progressive ataxia and later lose function in other neuronal systems. Prominent parkinsonian signs develop in some patients. Like many neurodegenerative disorders, no symptomatic or disease-modifying treatments are known. The primary objective of the proposed research is to identify compounds inhibiting ATXN2 expression and to test them for efficacy in SCA2 mouse models. We have developed a cell-based assay paired with an in vivo mouse model using identical luciferase expression constructs. This approach takes advantage of an ATXN2-luciferase transgene, with the luciferase gene flanked by the upstream and downstream portions of the ATXN2 gene. Here we describe a 5-7 dose quantitative high thoroughput screen (qHTS) for compounds lowering ATXN2 expression. We screened the NIH Molecular Libraries Small Molecule Repository (MLSMR) and NCGC's mechanistically annotated (MIPE) and drug repurposing (NPC) collections of compounds for lowering expression of an ATXN2-luciferase reporter in HEK-293 cells. The assay is a multiplexed cell viability assay to ensure target reduction in the absence of cytotoxicity. Secondary qHTS assays included a CMV-luciferase reporter expressed in HEK-293 cells as well as a biochemical assay using recombinant luciferase to detect inhibitors of the reporter enzyme. Compounds that inhibit ATXN2 expression but is not cytotoxic were selected for confirmatory and secondary screens.
PROTOCOL TABLE (as described by Inglese J, Shamu CE and Guy RK. 2007) SEQUENCE No. (e.g., 1, 2, 3, etc.); PARAMETER (e.g., Cells, Incubation, Reagent, etc.); VALUE; DESCRIPTION. 1; Cells; 4 uL; white, solid bottom, 1536-well Greiner assay plate. 2; Incubation; 2 hr; 37 degree C in 5% humidified CO2. 3; Compounds; 23 nL; Kalypsis pintool (Wako USA) equipped with a 1536-well pin head. 4; Incubation; 24 hr; 37 degree C in 5% humidified CO2. 5; Reagent; 1 uL; Gly-Phe-7-Amino-4-trifluoromethylcoumarin. 6; Incubation; 30 min; 37 degree C in 5% humidified CO2. 7; Detection; Fluorescence; ViewLux plate reader (PerkinElmer). 8; Reagent; 3 uL; SteadyGlo luciferase solution (Promega). 9; Incubation; 5 min; room temperature. 10; Detection; Luminescence; ViewLux plate reader (PerkinElmer). NOTES (numbers refer to Sequence numbers above) 1. […] expressing ATXN2-luciferase reporter were suspended in phenol-red free DMEM and dispensed in assay plates using a Multidrop Combi dispenser (Thermo Fisher Scientific). Wells containing medium only were plated on each plate, and values were used to normalize (100% inhibition) in the luciferase and CellTiter-Fluor assays. 2. Assay plates were incubated. Evaporation was prevented by covering assay plates with metal lids containing holes to allow gas diffusion. 3. Compounds were added in a dose response manner with the final concentrations of 57, 11.4, 2.28, 0.46, 0.091, 0.018, 0.0037 uM. Vehicle-only plates, with DMSO being pin-transferred to columns 5-48, were inserted uniformly at the beginning and the end of each library to monitor and record any shifts in assay performance. 5. 125 uM Gly-Phe-7-Amino-4-trifluoromethylcoumarin (MP Biomedicals) working concentration was used at a final concentration of 25 uM. 7. To assess cell viability; the assay plates were read using the ViewLux high-throughput CCD imager (PerkinElmer), wherein single end-point fluorescence measurement was acquired (excitation 405/10; emission 540/25 nm). 8. Detection reagent SteadyGlo Luciferase (Promega) was added to the assay plate. 10. Luminescence is then measured on the ViewLux imager equipped with a clear emission filter using a 2 sec exposure. […]
(qHTS replaces the single test concentration by a dilution series.)
For the molecule `N#Cc1ccccc1NC(=O)C1SC(=Nc2ccccc2)C(C(=O)Nc2ccc(Cl)cc2)=C1N` (stereo unspecified), the “activity change, negative = inhibition” value is -3.14%.

Turning to `Cn1cc(C(=O)c2ccc(Cl)cc2Cl)cc1C(=O)N/N=C(\N)COc1ccc(Cl)cc1`, the Potency is 11.2 µM (active).

For `CCc1ccc(N2CC(C(=O)N/N=C/c3cc([N+](=O)[O-])ccc3O)CC2=O)cc1` (stereo unspecified), the Potency is 25.1 µM (active).

Take `Cc1ccc(-c2nc3cc(Br)cnc3nc2-c2ccc(C)cc2)cc1`: the “activity change, negative = inhibition” value is -7.66%.

As to `Oc1c(C(c2ccccn2)N2CCCCC2)cc(Cl)c2cccnc12` (stereo unspecified), the Potency is 15.8 µM (active).

With `COc1cc(-c2cnc3c(NC=O)cc(-c4cccc(C(F)(F)F)c4)cn23)cc(OC)c1OC`, the Potency is 12.6 µM (active).

Turning to `CCCCCC(=O)N/N=C(\C)c1ccccn1`, the Potency was 0.501 µM (active).

As for `CC(C)(C)c1nnc(N/N=C/c2ccccc2O)n(N)c1=O`, the Potency is 0.891 µM (active).

Take `CCCCCn1c(=N)n(CC(O)COc2ccccc2OC)c2ccccc21` (stereo unspecified): the Potency was 2.51 µM (active).

As to `CC(N)c1csc(NC(=O)c2cc(C(C)(C)C)nn2Cc2ccccc2)n1` (stereo unspecified), the Potency is 3.16 µM (active).

With `CN(C)CCNc1ncnc2c1sc1nc(N3CCCC3)c3c(c12)CC(C)(C)OC3`, the Potency is 25.1 µM (active).

`CCOC(=O)Nc1ccc(N2CCOCC2)c(S(=O)(=O)Nc2ccc(Cl)cc2)c1`: the “activity change, negative = inhibition” value was -19.7%.

As to `CCN1CCN(C(=S)c2ccc(-c3ccccc3)cc2)CC1`, the Potency is 1.58 µM (active).

For the molecule `NC(COCc1ccccc1)c1csc(Nc2ccc(C(F)(F)F)cn2)n1` (stereo unspecified), the Potency is 31.6 µM (active).

With `OC(c1ccccc1)(c1nc(-c2ccc3ccccc3c2)cs1)C(F)(F)F` (stereo unspecified), the “activity change, negative = inhibition” value is 26.4%.

`COc1cccc(/C=N/NC(=O)c2nc(-c3ccccc3)cc(-c3ccccc3)n2)c1O`: the Potency is 1 µM (active).

In the case of `CCOc1ccc(NCc2cccn2-c2nnc(N3CCC(C(=O)NCCCN4CC(C)CC(C)C4)CC3)s2)cc1` (stereo unspecified), the Potency is 3.16 µM (active).

`Oc1ccc(CN2CCC(Cc3ccccc3)CC2)c2cccnc12`: the Potency is 0.891 µM (active).

On to `CCC(O)(CC)C(=O)N/N=C/c1cc(Br)cc(Br)c1O`, for which the Potency is 17.8 µM (active).

Take `CCC(=O)NC(c1ccc(Cl)cc1Cl)c1ccc2cccnc2c1O` (stereo unspecified): the Potency is 1.26 µM (active).

Take `Cc1ccc(CN2CCC(c3cc(-c4ccc(Cl)cc4)n[nH]3)CC2)cc1`: the Potency is 28.2 µM (active).

As to `Cc1ccc(SC2=C(Sc3ccc(C)cc3)C(=O)c3ccccc3C2=O)cc1`, the “activity change, negative = inhibition” value is 6.96% [at 57.5 µM].

As for `O=C(Nc1nc(-c2ccc(F)c(F)c2)cs1)Nc1ccc(F)cc1F`, the Potency was 1.41 µM (active).

In the case of `Cc1ccc(OCC(O)Cn2c(=N)n(CCN3CCCCC3)c3ccccc32)cc1` (stereo unspecified), the Potency is 14.1 µM (active).

Take `CCCCOC(=O)/C=C\C(=O)NC(N)=O`: the Potency is 17.8 µM (active).

On to `Cc1ccc(-n2c(-c3ccccc3)c[n+]3c2CCc2ccccc2-3)c(C)c1`, for which the Potency was 0.794 µM (active).

As for `COc1ccccc1-c1cc2nc(-c3ccccc3)cc(N3CCN(C(=O)c4ccoc4)CC3)n2n1`, the Potency is 12.6 µM (active).

Consider `Cc1cc(C)n(-c2nc(NCCN(C)C)c3c4c(sc3n2)COC(C)(C)C4)n1`, for which the Potency was 3.16 µM (active).

With `OC(c1ccccc1)(c1nc(-c2cc3ccccc3o2)cs1)C(F)(F)F` (stereo unspecified), the “activity change, negative = inhibition” value is 8.38% [at 57.5 µM].

Consider `O=C(CCc1ccccc1)N/N=C/c1cc(Br)ccc1O`, for which the Potency is 1.12 µM (active).

As to `O=C(CCCN1C(=O)/C(=C/c2ccccc2Cl)SC1=S)Nc1ccccn1`, the Potency was 11.2 µM (active).

As for `CC(=O)Oc1ccc(N(C(C)=O)S(=O)(=O)c2ccc(C)cc2)c2ccccc12`, the Potency is 3.16 µM (active).

As to `CCn1c2ccccc2c2cc(/C=N/NC(=O)c3ccncc3)ccc21`, the Potency is 1.41 µM (active).

With `O=C(CCCC(=O)Nc1cccc(Br)c1)N/N=C/c1cc([N+](=O)[O-])ccc1O`, the Potency was 3.16 µM (active).

As for `COc1cccc(OCC(=O)Nc2cc(Cl)ccc2Oc2ccccc2)c1`, the “activity change, negative = inhibition” value was -25.3%.

As to `O=C(N/N=C/c1cc(Br)cc(Br)c1O)c1cccc(N2CCCC2=O)c1`, the Potency was 2 µM (active).

As to `Oc1c(CN2CCCCC2)ccc2cccnc12`, the Potency is 6.31 µM (active).

In the case of `Cc1cc[n+](C(C)C(=O)c2ccc(-c3ccccc3)cc2)cc1` (stereo unspecified), the Potency was 14.1 µM (active).

Take `O=C(CSCC(=O)Nc1ccccc1)N/N=C/c1c(O)ccc2ccccc12`: the Potency is 0.708 µM (active).

As to `Cc1cc(C(=O)N/N=C/c2cc(Br)cc(Br)c2OC(=O)c2cccc(F)c2)n[nH]1`, the Potency was 3.16 µM (active).

Consider `COC(=O)c1ccc2c(c1)C(C)(C)C(/C=C/c1ccc(OC)c(OC)c1OC)=[N+]2C`, for which the Potency is 3.55 µM (active).

With `O=C(CNC(=O)C1COc2ccccc2O1)N/N=C/c1ccc(O)cc1O` (stereo unspecified), the Potency is 2.51 µM (active).

For the molecule `COc1cccc(/C=N/NC(=O)c2ccc(-c3ccccc3)cc2)c1O`, the Potency is 2 µM (active).

With `COC(=O)Cc1[nH]n(-c2nc3ccccc3s2)c(=O)c1C(C)=Nc1ccc(C)cc1`, the “activity change, negative = inhibition” value was -90.6% [at 57.5 µM].

As to `COc1cc(OC)c2cc(C(=O)N/N=C/c3cccc(OC)c3O)[nH]c2c1`, the Potency is 3.55 µM (active).

Regarding `Brc1cnc2nc(SCc3nc4ccccc4[nH]3)[nH]c2c1`, the Potency is 2.82 µM (active).
